Source: PubChem BioAssay AID686978 (National Center for Advancing Translational Sciences (NCATS), 2013)
Out of some 420,000 compounds screened, about 64,000 (15%) were called active. Another 27% or so got no clear call; they are omitted. Calls come from the whole dose curve; as a rule, active = well fitted inhibition curve with a large enough effect; inconclusive = small, poorly fitted or top-dose-only effect; inactive = flat fitted curve, though single readings scatter. Only a sample is shown. Where a call stands in place of a potency, no number is given.
Potency is the fitted concentration of half-maximal effect.

Test: qHTS for Inhibitors of human tyrosyl-DNA phosphodiesterase 1 (TDP1): qHTS in cells in absence of CPT; note: nearly all actives have a fitted effect of over 55% in size
Conditions: DT40 Tdp1-/- hTDP1 cells, no CPT, ATP luminescence, 48 h; activity change, negative = growth inhibition: at 46.2 µM (top of the series)
How it was run: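 No-CPT arm: Tdp1-/-;hTDP1 DT40 cells (400/well) plus compounds, incubated ≥48 hr at 37 °C. Readout CellTiter-Glo luminescence.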
In the case of CCOc1cc(/C=N/NC(=O)c2cccc(S(=O)(=O)N3CCOCC3)c2)ccc1OCC(=O)N(C)C, the Potency is reported as “inactive”.
With CCOC(=O)C1CCN(S(=O)(=O)c2ccc3c(c2)N(C)C(=O)CC(=O)N3C)CC1 the Potency was “inactive”.
For COc1ccc(N=C2SC(C(=O)Nc3ccc(F)cc3)CC(=O)N2C)cc1 (centres undefined), the Potency was “inactive”.
For CCOC(=O)Cn1c2c(c(-c3ccccc3OC)cc1=O)CCCC2, the Potency was “inactive”.
With Cc1nc(Nc2ccccc2C)c2cnn(C)c2n1 the Potency was “inactive”.
In the case of COc1ccc(-c2nc(CN3CCN(c4ncccn4)CC3)c(C)o2)cc1C, the Potency is reported as 20.6 µM (active).
With COc1ccc(-c2cc(C(F)(F)F)n3nc(-c4ccccc4)cc3n2)cc1OC the Potency was 16.4 µM (active).
For CCc1nn(CC(=O)NCC(C)c2ccccc2)c(=O)c2cc3occc3n12 (centres undefined), the Potency was “inactive”.
For Cc1ccc2nc(COc3ccccc3NC(=O)Nc3ccc(F)c(Cl)c3)cc(=O)n2c1, the Potency was 14.6 µM (active).
For O=C(NCC(c1ccc(Cl)cc1)N1CCOCC1)c1ccccc1F (centres undefined), the Potency was 13 µM (active).
With NNC(=O)CNC(c1ccccc1)c1cc(Cl)ccc1NC(=O)c1ccccc1 (centres undefined) the Potency was “inactive”.
In the case of COc1cc(C2CC(=O)N3CN(Cc4ccccc4)CSC3=C2C#N)ccc1OCc1ccccc1 (centres undefined), the Potency is reported as “inactive”.
In the case of CCc1nnc(NS(=O)(=O)c2ccc(NS(=O)(=O)c3ccccc3)cc2)s1, the Potency is reported as “inactive”.
For COc1ccccc1C(=O)Nc1cccc(C(=O)N2CCOCC2)c1, the Potency was “inactive”.
With CNC(=O)n1ccc(C(=O)N2CCCCC2)n1 the Potency was “inactive”.
For CC(=O)Nc1cccc(NC(=O)CSc2nccn2Cc2ccc(F)cc2)c1, the Potency was “inactive”.
For O=C1CCCN1CCCNc1ncnc2c1[nH]c1ccccc12, the Potency was “inactive”.
With COCCNC(=S)N(Cc1cccnc1)Cc1ccc(OC)c(OC)c1 the Potency was “inactive”.
With Cc1ccnc(N2CCCC(C(=O)Nc3cc(F)ccc3C)C2)n1 (centres undefined) the Potency was “inactive”.
With Cc1ccccc1NC(=O)Cc1nc(COC(=O)c2ccc(C(F)(F)F)cc2)cs1 the Potency was “inactive”.
With O=C(NCc1cccnc1)c1cc(C2CCCN(C(=O)C3CCCCC3)C2)on1 (centres undefined) the Potency was “inactive”.
With CCCCCN1CC(O)=C(c2nc(-c3ccc(Cl)cc3)cs2)C1=N the Potency was “inactive”.
With Nc1ncnc2c1cnn2C1CC(O)C(CO)O1 (centres undefined) the Potency was “inactive”.
For CCN(CC(=O)NCc1ccc(Cl)cc1)C(=O)CSc1ccccc1, the Potency was “inactive”.
In the case of Cc1cccc(OCC(=O)NCC(=O)N/N=C/c2ccc(N(C)C)cc2)c1, the Potency is reported as “inactive”.
In the case of Cc1ccc2[nH]c3c(=O)n(CC(=O)NC(C)C)ncc3c2c1, the Potency is reported as “inactive”.
For O=C(O)CSCC(=O)Nc1ccc(C(F)(F)F)cc1, the Potency was “inactive”.
For CCOC(=O)CC1(NC(=O)c2cc(COc3cncc(Cl)c3)on2)CCCCC1, the Potency was 20.6 µM (active).
In the case of CC/C(O)=N\S(=O)(=O)c1ccc(N=NN(C)C)cc1, the Potency is reported as “inactive”.
